The list is not random: actives were taken first. Their share in the collection is about 9.4%.
FLuc counter: firefly luciferase modulation, counter-screen for miR-21 project | Potency, µM (highest dose often 57.5 µM), without a hit: at the top dose activity change, negative = inhibition, hits mostly inhibitors | P08659 | purified FLuc, Km substrates, luminescence inhibition | 360,000 tested, 6.9% active;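 further: plate controls were vehicle for no effect and reference inhibitor for full effect; nearly all actives have a fitted effect of over 55% in size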
Target sequence (P08659 whole entry, looked up): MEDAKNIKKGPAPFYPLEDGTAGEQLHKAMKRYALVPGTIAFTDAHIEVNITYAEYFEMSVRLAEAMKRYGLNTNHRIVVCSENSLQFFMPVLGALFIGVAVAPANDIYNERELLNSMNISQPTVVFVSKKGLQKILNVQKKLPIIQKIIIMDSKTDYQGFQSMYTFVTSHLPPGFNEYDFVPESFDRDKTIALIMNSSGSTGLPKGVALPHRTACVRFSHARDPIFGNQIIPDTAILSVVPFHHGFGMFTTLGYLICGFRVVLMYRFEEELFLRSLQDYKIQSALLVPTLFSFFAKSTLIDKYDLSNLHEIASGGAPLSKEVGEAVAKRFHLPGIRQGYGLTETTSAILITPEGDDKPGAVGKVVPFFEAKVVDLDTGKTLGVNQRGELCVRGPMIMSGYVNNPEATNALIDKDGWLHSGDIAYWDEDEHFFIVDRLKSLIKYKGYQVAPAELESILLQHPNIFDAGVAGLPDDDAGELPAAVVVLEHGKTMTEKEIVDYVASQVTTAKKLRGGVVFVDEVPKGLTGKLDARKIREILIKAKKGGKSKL
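Purified P. pyralis luciferase, 10 nM final, with Km-level 10 uM D-luciferin and 10 uM ATP in 50 mM Tris acetate pH 7.5, 10 mM Mg acetate, 0.01% Tween-20, 0.05% BSA; 6-point qHTS titration about 60 µM downward; luminescence read.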
ELG1 DNA repair: blocks ELG1-dependent DNA repair in HEK293T cells | 330,000 tested, 2.3% active | HEK293T ELG1-luciferase reporter, luminescence, 16 h; DNA damage induced by 5-fluorouridine | AID 504467 | Potency, µM (doses to about 46.1 µM), for the others: top-dose activity change, negative = inhibition, actives largely listed as inhibitors; further: on the % scale 0 is the no-effect control and ±100 the full control effect; nearly all actives have a fitted effect of over 55% in size
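Cells (2,000 per well) received 5-fluorouridine plus test compound or DMSO and were incubated 16 hr at 37 °C, 5% CO2. Luciferase activity was read by luminescence 30 min after ONE-Glo addition; signal suppression marked inhibition of damage-induced ELG1 function.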
ELG1 genotox: induces genotoxicity in HEK293T cells with luciferase-tagged ELG1; 330,000 tested, 1.3% active; HEK293T ELG1-luciferase reporter, luminescence, 16 h; Potency, µM (highest dose often 46 µM), for the others: at the highest dose activity change, positive = activation, hits mostly activators; AID 504466; further: % of control where 0% means no effect; nearly all actives have a fitted effect of over 60% in size
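ELG1-luciferase HEK293T cells, 2,000/well; compound pinned in; 16 hr, 37 °C, 5% CO2; ONE-Glo, 30 min RT; luminescence on CCD imager.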
SMN2 splice up: increases expression of the SMN2 splice variant; HEK293 SMN2-luciferase splicing reporter, luminescence, 30-36 h; Potency, µM (highest dose often 46.1 µM), for inactives: at the top dose activity change, positive = activation, most hits filed as activators; 210,000 tested, 2.8% active; AID 1458; further: % of control where 0% means no effect; nearly all actives have a fitted effect of over 55% in size
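qHTS luciferase splicing reporter: luminescence rises when SMN2 exon 7 is included in transfected HEK293 cells. Compound exposure lasted 30-36 h at 37C, with 4.5 mM final sodium butyrate as control, followed by a ONE-Glo read.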
Rab9 promoter act: activates the Rab9 promoter | Huh7 Rab9 promoter-luciferase reporter, luminescence, 24 h | Potency, µM (series often up to 9.22 µM), inactives show at the highest dose activation, negative = inhibition, usual class: activators | 320,000 tested, 2.8% active; further: % of control where 0% means no effect; nearly all actives have a fitted effect of over 60% in size
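Luminescence read-out: Huh7 cells stably expressing Rab9-luciferase, treated 24 h with compound at 37 °C, then lysed with luciferase reagent for 10 min at ambient before reading.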
NPC1 prom act: NPC1 promoter activation; Huh7 NPC1 promoter luciferase reporter, 24 h; Potency, µM (doses to about 9.22 µM), inactives show top-dose activation, usual class: activators; 320,000 tested, 2.4% active; AID 485313; further: % of control where 0% means no effect; nearly all actives have a fitted effect of over 60% in size
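Stable NPC1-promoter luciferase Huh7 line; cpd (DMSO) 24 h, 37 °C, 5% CO2; Amplite luciferase reagent 10 min RT; luminescence readout. qHTS format.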
The depositor's hits bear a star; [ ] = remark or other dose. The call rests on the fitted dose curve; in most records, active means well fitted curve in the direction sought with a large enough effect; inconclusive means small, poorly fitted or top-dose-only effect, or another doubt; inactive means no such curve, though single readings can be large; an effect the other way counts as inactive or inconclusive. Potency means the concentration at half of the fitted maximal effect.

Screening COc1ccc(C2=NCC(CSc3nnc(-c4ccc5c(c4)OCO5)o3)S2)cc1 (stereo not given) returned FLuc counter 9.5µM*, ELG1 DNA repair inconclusive, ELG1 genotox -1%, SMN2 splice up -22%, Rab9 promoter act inconclusive and NPC1 prom act 0%.
COc1ccc(C(=O)Nc2cccc(C(C)=O)c2)cc1OC was read as FLuc counter inconclusive, ELG1 DNA repair inconclusive, ELG1 genotox 18%, SMN2 splice up 14%, Rab9 promoter act 7% and NPC1 prom act 18%.
Screening Cc1cccn2c(=O)c(C(=O)NCc3cccc(F)c3)cnc12 returned FLuc counter -10%.
`O=C(NCc1ccco1)c1sc2cc(F)ccc2c1Cl` gave FLuc counter 15µM*, ELG1 DNA repair inconclusive, ELG1 genotox 12%, SMN2 splice up 13µM*, Rab9 promoter act 28% and NPC1 prom act 20%.
For COCCNC(=S)N1CCc2cc(OC)c(OC)cc2C1COc1ccc(C(C)C)cc1 (stereo not given) the results were FLuc counter -2%, ELG1 DNA repair 9.2µM*, ELG1 genotox -4%, SMN2 splice up 14%, Rab9 promoter act -1% and NPC1 prom act 0%.
For COc1cccc(C(=O)Nc2ccc3nc(SCCOc4ccccc4)sc3c2)c1 the results were FLuc counter -1%.
COC(=O)c1c(-c2ccc(Cl)cc2)noc1N1CCN(c2cccc(OC)c2)CC1 was read as FLuc counter -7%.
`CCN(CC)S(=O)(=O)c1cccc(C(=O)Nc2ccccc2C(=O)Nc2ccc(OC)cc2)c1` gave FLuc counter 8.5µM*.
For Cc1ccc(C2c3[nH]c4ccccc4c3CCN2C(=O)CCc2ccccc2)cc1 (stereo not given) the results were FLuc counter -4%.
Screening CC(C)(C)SCCNC(=O)/C=C/c1ccccc1 returned FLuc counter 19µM*, ELG1 DNA repair inconclusive, ELG1 genotox inconclusive, Rab9 promoter act inconclusive and NPC1 prom act inconclusive.
Screening O=C(Nc1ccccc1Cl)C1CCCN(S(=O)(=O)c2cccc3cccnc23)C1 (stereo not given) returned FLuc counter -1%, ELG1 DNA repair -5%, ELG1 genotox -10%, Rab9 promoter act 1% and NPC1 prom act -16%.
`Cc1cc(OCc2cc(C(=O)N(C)C3CCOCC3)no2)cc(C)c1Cl` gave FLuc counter 21µM*, ELG1 DNA repair inconclusive, ELG1 genotox 18%, Rab9 promoter act 4µM* and NPC1 prom act 3.5µM*.
Screening O=C(NCc1cccc(F)c1)c1ccc2nc(N3CCCCC3)sc2c1 returned FLuc counter -14% and SMN2 splice up inconclusive.
`CCOc1ccccc1CNC(=O)CCn1cccn1` gave FLuc counter -4%.
`O=C(Nc1nccs1)c1ccc(COc2ccccc2Br)o1` gave FLuc counter 19µM*, ELG1 DNA repair -10%, ELG1 genotox inconclusive, SMN2 splice up -16%, Rab9 promoter act inconclusive and NPC1 prom act 27%.
For O=C(Nc1ccccc1Br)c1cc(=O)c2ccccc2o1 the results were FLuc counter 12µM*, ELG1 DNA repair inconclusive, ELG1 genotox 7.3µM*, Rab9 promoter act 4µM* and NPC1 prom act 2.5µM*.
O=C(NC1CCS(=O)(=O)C1)c1cn(-c2ccccc2)nc1-c1ccccc1 (stereo not given) was read as FLuc counter 15µM*, ELG1 DNA repair 0%, ELG1 genotox 4%, SMN2 splice up -11%, Rab9 promoter act -3% and NPC1 prom act -5%.
For CN(CC(=O)O)Cc1c[nH]c2ccccc12 the results were SMN2 splice up -12%[9.22 µM].
Screening COC(=O)c1c(N(S(C)(=O)=O)S(C)(=O)=O)sc2c1CCN(c1ncc(C(F)(F)F)cc1Cl)C2 returned FLuc counter -3%, ELG1 DNA repair -4%, ELG1 genotox -7%, SMN2 splice up -4%, Rab9 promoter act 0% and NPC1 prom act 5%.
`Cc1ccc2nc(NC(=O)c3ccccc3F)sc2c1` gave FLuc counter 0.48µM*, ELG1 DNA repair inconclusive, ELG1 genotox 0.65µM*, Rab9 promoter act inconclusive and NPC1 prom act 0.32µM*.
For Cc1oc(-c2ccc(C(=O)NCc3ccc(Cl)cc3)cc2)nc1CS(=O)(=O)c1ccccc1 the results were FLuc counter -2%.
For Cc1ccc(/C=N/NC(=O)Nc2ccccc2)o1 the results were FLuc counter 11µM*, ELG1 DNA repair inconclusive, ELG1 genotox inconclusive, SMN2 splice up 11µM*, Rab9 promoter act 3.2µM* and NPC1 prom act 2.5µM*.
O=[N+]([O-])c1ccccc1NCCOc1ccccc1 was read as FLuc counter 9.5µM*, ELG1 DNA repair inconclusive, ELG1 genotox inconclusive, SMN2 splice up inconclusive, Rab9 promoter act inconclusive and NPC1 prom act inconclusive.
CC1=C(C(=O)Nc2cccc(C(=O)NCc3ccc(F)cc3)c2)SCCO1 was read as FLuc counter -18%, ELG1 DNA repair inconclusive, ELG1 genotox -3%, Rab9 promoter act -10% and NPC1 prom act -4%.
`Clc1ccccc1-c1nc(-c2ccccc2)n[nH]1` gave FLuc counter 6.7µM*, ELG1 DNA repair inconclusive, ELG1 genotox inconclusive, SMN2 splice up inconclusive, Rab9 promoter act 2.8µM* and NPC1 prom act 3.2µM*.
COc1ccc(-c2cc(CCCC(=O)NCCc3ccccc3)no2)cc1 was read as FLuc counter 7.6µM*, ELG1 DNA repair inconclusive, ELG1 genotox 6%, Rab9 promoter act inconclusive and NPC1 prom act inconclusive.
Screening N[C@@H](CSC1(c2ccc(Cl)cc2)c2ccccc2-c2ccccc21)C(=O)O returned SMN2 splice up 0%[9.22 µM].
Screening O=C(Nc1ccccc1)Nc1cnccn1 returned FLuc counter 1%, ELG1 DNA repair 12%, ELG1 genotox 3%, Rab9 promoter act -1% and NPC1 prom act -6%.
For CCc1ccccc1NC(=O)Nc1nnc(N2CCCC2)s1 the results were FLuc counter -9%.
For CCOC(=O)c1cccc(NC(=O)c2cnccn2)c1 the results were FLuc counter -16%, ELG1 DNA repair inconclusive, ELG1 genotox inconclusive, SMN2 splice up inconclusive, Rab9 promoter act inconclusive and NPC1 prom act 2.8µM*.

Bioassay records as filed in PubChem.
